Results taken from PubChem BioAssay (Tox21).
Values joined by “and” are separate entries in the source; they are usually repeats but may differ in a detail not shown here. Identical values can stand only once. Records with an inconclusive call do not appear. A structure can be active in one record and inactive in another. Values without a mark were called inactive. Active and inactive are the calls of the source. The call rests on the fitted dose curve; in most records, active means well fitted cell-killing curve with a large enough effect in the repeat runs; inconclusive means weak or mixed curves, or effect the other way; inactive means flat fitted curve, though single readings scatter.

assay: qHTS RealTime-Glo MT Cell Viability Assay in HEK293 cells - 40 hour (AID 1224874); conditions: RealTime-Glo luminescence; max response: stronger effect = lower value; further: nearly all actives have a fitted effect of over 50% in size
From the text: U.S. Tox21 Program National Center for Advancing Translational Sciences [NCATS] NIH Chemical Genomics Center [NCGC] U.S. Environmental Protection Agency [EPA] National Institutes of Environmental Health Sciences [NIEHS] National Toxicology Program [NTP] U.S. Food and Drug Administration [FDA] Tox21 Assay Overview: Measure of cell viability is critical in the cell-base assay. Analysis of cell viability is necessary for the characterization of cell responses to cytotoxic drugs and environmental stress. A RealTime-Glo MT Cell Viability Assay to monitor cell viability in real time of continues cell culture during 40 hours of compound treatment was used to screen Tox21 10K library compounds in Hek293 cells. The RealTime-Glo MT Cell Viability Assay is a nonlytic, homogeneous, bioluminescent method to measure cell viability in real time using a simple, plate-based method. The assay involves adding NanoLuc luciferase and a cell-permeant prosubstrate to cells in culture. Viable cells reduce the proprietary prosubstrate to generate a substrate for NanoLuc luciferase. This substrate diffuses from cells into the surrounding culture medium, where it is rapidly used by the NanoLuc Enzyme to produce a luminescent signal. The signal correlates with the number of viable cells, making the assay well suited for cytotoxicity studies.
Tox21 Assay Protocol Summary: The mixture of Hek293 cell suspension and reagents were dispensed at 600cells/6 ul/well in 1536-well tissue culture treated black solid bottom plates using a Multidrop dispenser. After the assay plates were incubated at a 37 C/5% CO2 incubator for 5 hours, 23 nL of compounds dissolved in DMSO, positive and negative controls was transferred to the assay plate by a pintool work station. The plates were incubated at 37 C for 40 hours. The luminescence intensity were measured at 0h, 8h, 16h, 24h, 32h and 40h time points using ViewLux plate reader during compound treatment.
On the % scale 0 is the no-effect control and ±100 the full control effect; potency means the concentration at half of the fitted maximal effect.

| SMILES | Potency | max response |
| --- | --- | --- |
| COC(=O)C1=C(C)NC(C)=C(C(=O)OCCN(C)Cc2ccccc2)C1c1cccc([N+](=O)[O-])c1 (stereo not given) | 24.4 µM (active) and 16.9 µM (active) |  |
| O=C(c1ccccc1)c1ccccc1O |  | -15.9% and -14.9% |
| O=[N+]([O-])c1ccc2c(c1)Cc1ccccc1-2 |  | 0.388% and -3.63% |
| O=C(c1ccc(OCCN2CCCCC2)cc1)c1c(-c2ccc(O)cc2)sc2cc(O)ccc12 | 17.4 µM (active) and 21.9 µM (active) and 23.9 µM (active) |  |
| CCCCc1oc2ccccc2c1C(=O)c1cc(I)c(OCCN(CC)CC)c(I)c1 | 34.9 µM (active) and 23.9 µM (active) |  |
| OCCO |  | -5.99% and -0.466% |
| Cc1c(OCC(F)(F)F)ccnc1CS(=O)c1nc2ccccc2[nH]1 (stereo not given) | 21.9 µM (active) and 10.7 µM (active) |  |
| CC(=O)O[C@]1(C(C)=O)CC[C@H]2[C@@H]3C=C(Cl)C4=CC(=O)[C@@H]5C[C@@H]5[C@]4(C)[C@H]3CC[C@@]21C | 21.9 µM (active) |  |
| CCCCNS(=O)(=O)c1ccccc1 | 4.36 µM (active) | -5.06% |
| CCCCC(CC)COCC1CO1 (stereo not given) |  | 1.02% and 0.683% |
| COC(C)COC(C)COC(C)CO (stereo not given) |  | 0.372% and 18.3% |
| Cc1cc2nc3c(=O)[nH]c(=O)nc-3n(C[C@H](O)[C@H](O)[C@H](O)CO)c2cc1C |  | -7.07% and -0.427% and -0.0783% |
| c1ccc2c(c1)Oc1ccccc1S2 |  | -19.5% and -6.23% |
| Brc1cc(Oc2cc(Br)c(Br)c(Br)c2Br)c(Br)c(Br)c1Br |  | -1.03% and -0.229% |
| CC(C)OC(=O)C(C)(C)Oc1ccc(C(=O)c2ccc(Cl)cc2)cc1 | 24.5 µM (active) and 19 µM (active) |  |
| O=CCCCC=O | 42.1 µM (active) | 3.08% |
| OC[C@H]1O[C@@H]2O[C@H]3[C@H](O)[C@@H](O)[C@@H](O[C@H]4[C@H](O)[C@@H](O)[C@@H](O[C@H]5[C@H](O)[C@@H](O)[C@@H](O[C@H]6[C@H](O)[C@@H](O)[C@@H](O[C@H]7[C@H](O)[C@@H](O)[C@@H](O[C@H]8[C@H](O)[C@@H](O)[C@@H](O[C@H]1[C@H](O)[C@H]2O)O[C@@H]8CO)O[C@@H]7CO)O[C@@H]6CO)O[C@@H]5CO)O[C@@H]4CO)O[C@@H]3CO |  | 3.33% |
| O=C(O)c1ccccc1Nc1cccc(C(F)(F)F)c1 |  | -19.7% and -3.43% |
| c1cc(N(CC2CO2)CC2CO2)ccc1OCC1CO1 (stereo not given) | 19.5 µM (active) and 15.5 µM (active) |  |

| SMILES | Potency | max response |
| --- | --- | --- |
| Nc1ccc(Cl)cc1Cl |  | 8.67% and 2.84% |
| CCC(C)c1ccccc1O (stereo not given) |  | -13% and 2.84% |
| CCCCC(CC)COC(=O)c1ccc(N(C)C)cc1 (stereo not given) |  | -14.3% and -13.1% and -14.9% |
| CCCCCCCCCC(=O)OC |  | 7.54% and -2.85% |
| Nc1ccc(S(=O)(=O)Nc2cnc3ccccc3n2)cc1 |  | -2.7% and 1.7% |
| CC(=O)C1(C)CC2=C(CCCC2(C)C)CC1C (stereo not given) |  | -4.9% and 2.42% |
| O=C1OC2(c3cc(Br)c(O)c(Br)c3Oc3c2cc(Br)c(O)c3Br)c2c(Cl)c(Cl)c(Cl)c(Cl)c21 |  | -3.53% |
| C=CC(C)(CCC=C(C)C)OC(C)=O (stereo not given) |  | 4.78% and 0.789% |
| OC(CCl)CCl |  | 2.58% and 9.25% |
| CC(C)=CCC/C(C)=C\CO |  | 0.916% and 13.7% |
| CC(C)OC=O |  | 5.62% and -7.32% |
| CC(CCC(=O)O)(c1ccc(O)cc1)c1ccc(O)cc1 |  | -1.02% and 0.133% |
| CC(C(=O)O)c1cccc(C(=O)c2ccccc2)c1 (stereo not given) |  | 9.55% and 2.14% |
| CN(C)CCN(Cc1cccs1)c1ccccn1 |  | -22.8% and -7.6% |
| O=C(/C=C/C=C/c1ccc2c(c1)OCO2)N1CCCCC1 | 55.1 µM (active) |  |
| CNCCCC12CCC(c3ccccc31)c1ccccc12 | 49 µM (active) and 23.9 µM (active) |  |
| Cc1ncc[nH]1 |  | 3.53% and 2.93% |
| CCC(C)CO (stereo not given) | 24.5 µM (active) | 4.66% |
